Source: PubChem BioAssay AID1159580 (chemical genetic matrix, 2015)
Out of some 5,500 compounds screened, about 2,000 (36%) were called active. Not shown: some 18% with an inconclusive outcome. The list shows a part of the results. A number with no mark means an inactive call. No stated cut-off is given here; in the data, active means normalized growth mostly below about 0.91 (no sharp cut-off); inconclusive means no clear call, values can overlap the other calls; inactive means mostly above about 0.92.

Assay: chemical genetic growth profiling, strain panel (AID 1159580);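 further: tested at 20 µM; growth read once vehicle control cultures reached saturation at 30 °C; 1 = growth at the plate median or of vehicle wells; lower values mean less growth of the strain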
Conditions: S. cerevisiae deletion strains, growth OD

C/C(=C\CO)CC[C@H](C)CCC[C@H](C)CCCC(C)C
normalized growth (locus YJR066W, strain TOR1, hits give low values): 0.98 | normalized growth (locus YJR075W, strain HOC1, hits give low values): 1.12 | normalized growth (locus YKL009W, strain mrt4, hits give low values): 1.09 | normalized growth (locus YKL068W, hits give low values): 1.09 [resistant] (active) | normalized growth (locus YKL085W, strain MDH1 (second series), hits give low values): 1.07 [resistant] (active) | normalized growth (locus YKL085W, strain MDH1, hits give low values): 1.07 [resistant] (active) | normalized growth (locus YKL160W, strain elf1, hits give low values): 0.984 | normalized growth (locus YKL190W, strain CNB1, hits give low values): 1.05 | normalized growth (locus YKR001C, strain vps1, hits give low values): 1.19 [resistant] (active) | normalized growth (locus YKR026C, strain gcn3, hits give low values): 1.12 [resistant] (active) | normalized growth (locus YKR091W, strain srl3, hits give low values): 1.12 [resistant] (active) | normalized growth (locus YLL001W, strain dnm1, hits give low values): 1.13 [resistant] (active) | normalized growth (locus YLL026W, hits give low values): 1.14 [resistant] (active) | normalized growth (locus YLL041C, strain sdh2, hits give low values): 1.13 [resistant] (active) | normalized growth (locus YLR027C, strain aat2, hits give low values): 1.12 [resistant] (active) | normalized growth (locus YLR039C, strain RIC1, hits give low values): 1.16 | normalized growth (locus YLR058C, strain SHM2, hits give low values): 1.09 | normalized growth (locus YLR102C, strain apc9, hits give low values): 1.11 [resistant] (active) | normalized growth (locus YLR113W, strain HOG1, hits give low values): 0.959 | normalized growth (locus YLR221C, strain rsa3, hits give low values): 1.15 [resistant] (active) | normalized growth (locus YLR258W, strain gsy2, hits give low values): 1.14 [resistant] (active) | normalized growth (locus YLR262C, strain YPT6 (second series), hits give low values): 1.17 [resistant] (active) | normalized growth (locus YLR262C, strain YPT6, hits give low values): 1.16 | normalized growth (locus YLR268W, strain sec22, hits give low values): 1.15 [resistant] (active) | normalized growth (locus YLR320W, strain mms22, hits give low values): 0.988 | normalized growth (locus YLR330W, strain CHS5, hits give low values): 1.1 [resistant] (active) | normalized growth (locus YLR342W, strain FKS1 (second series), hits give low values): 1.1 | normalized growth (locus YLR342W, strain FKS1, hits give low values): 1.09 | normalized growth (locus YLR357W, strain rsc2, hits give low values): 1.1 | normalized growth (locus YLR370C, strain arc18, hits give low values): 1.1 [resistant] (active) | normalized growth (locus YLR371W, strain rom2, hits give low values): 1.04 | normalized growth (locus YLR384C, strain iki3, hits give low values): 0.978 | normalized growth (locus YLR418C, strain cdc73, hits give low values): 1.12 | normalized growth (locus YML016C, strain PPZ1, hits give low values): 1.05 | normalized growth (locus YML032C, strain rad52, hits give low values): 1.15 [resistant] (active) | normalized growth (locus YML120C, strain ndi1, hits give low values): 1.13 [resistant] (active) | normalized growth (locus YML124C, strain tub3, hits give low values): 1.12 [resistant] (active) | normalized growth (locus YMR058W, strain fet3, hits give low values): 1.13 [resistant] (active) | normalized growth (locus YMR078C, strain ctf18, hits give low values): 1.15 [resistant] (active) | normalized growth (locus YMR125W, strain sto1, hits give low values): 1.13 [resistant] (active) | normalized growth (locus YMR129W, hits give low values): 1.14 [resistant] (active) | normalized growth (locus YMR205C, strain PFK2, hits give low values): 1.08 | normalized growth (locus YMR223W, strain ubp8, hits give low values): 1.13 [resistant] (active) | normalized growth (locus YMR231W, strain pep5, hits give low values): 1.14 [resistant] (active) | normalized growth (locus YMR263W, strain SAP30, hits give low values): 1.12 [resistant] (active) | normalized growth (locus YMR307W, strain GAS1, hits give low values): 1.1 | normalized growth (locus YNL067W, strain RPL9B, hits give low values): 1.08 | normalized growth (locus YNL071W, strain lat1, hits give low values): 1.13 [resistant] (active) | normalized growth (locus YNL153C, strain GIM3, hits give low values): 1.13 [resistant] (active) | normalized growth (locus YNL183C, strain NPR1, hits give low values): 0.967 | normalized growth (locus YNL209W, strain ssb2, hits give low values): 1.12 [resistant] (active) | normalized growth (locus YNL233W, strain BNI4, hits give low values): 1.07 | normalized growth (locus YNL248C, strain rpa49, hits give low values): 1.13 [resistant] (active) | normalized growth (locus YNL250W, strain rad50, hits give low values): 1.13 [resistant] (active) | normalized growth (locus YNL271C, strain bni1, hits give low values): 1.12 [resistant] (active) | normalized growth (locus YNL298W, strain CLA4, hits give low values): 1.14 [resistant] (active) | normalized growth (locus YNL307C, strain MCK1, hits give low values): 1.14 [resistant] (active) | normalized growth (locus YNL322C, strain KRE1 (second series), hits give low values): 1.08 | normalized growth (locus YNL322C, strain KRE1, hits give low values): 1.07 | normalized growth (locus YNR049C, strain mso1, hits give low values): 1.11 [resistant] (active) | normalized growth (locus YNR052C, strain pop2, hits give low values): 1.14 [resistant] (active) | normalized growth (locus YOL006C, strain TOP1, hits give low values): 1.12 | normalized growth (locus YOL012C, strain htz1): 1.59 | normalized growth (locus YOL147C, strain pex11, hits give low values): 1.12 [resistant] (active) | normalized growth (locus YOR001W, strain rrp6, hits give low values): 1.15 [resistant] (active) | normalized growth (locus YOR061W, strain CKA2, hits give low values): 1.1 | normalized growth (locus YOR069W, strain VPS5, hits give low values): 1.05 | normalized growth (locus YOR070C, strain gyp1, hits give low values): 1.08 [resistant] (active) | normalized growth (locus YOR080W, strain dia2, hits give low values): 0.982 | normalized growth (locus YOR083W, strain WHI5, hits give low values): 1.14 [resistant] (active) | normalized growth (locus YOR106W, strain vam3, hits give low values): 1.15 [resistant] (active) | normalized growth (locus YOR136W, strain idh2, hits give low values): 1.15 [resistant] (active) | normalized growth (locus YOR144C, strain elg1, hits give low values): 1.13 [resistant] (active) | normalized growth (locus YOR184W, strain ser1, hits give low values): 1.15 [resistant] (active) | normalized growth (locus YOR231W, strain MKK1, hits give low values): 0.984 | normalized growth (locus YOR265W, strain rbl2, hits give low values): 1.14 [resistant] (active) | normalized growth (locus YOR270C, strain vph1, hits give low values): 1.16 | normalized growth (locus YOR290C, strain snf2, hits give low values): 1.13 [resistant] (active) | normalized growth (locus YOR316C, strain cot1, hits give low values): 1.13 [resistant] (active) | normalized growth (locus YPL051W, strain arl3, hits give low values): 1.05 | normalized growth (locus YPL055C, strain LGE1, hits give low values): 1.05 | normalized growth (locus YPL078C, strain atp4, hits give low values): 1.12 [resistant] (active) | normalized growth (locus YPL106C, strain sse1, hits give low values): 1.15 [resistant] (active) | normalized growth (locus YPL240C, strain hsp82, hits give low values): 1.12 [resistant] (active) | normalized growth (locus YPL256C, strain CLN2, hits give low values): 0.961 | normalized growth (locus YPR119W, strain clb2, hits give low values): 1.06 | normalized growth (locus YPR141C, strain kar3, hits give low values): 1.12 [resistant] (active) | normalized growth (locus YPR163C, strain tif3, hits give low values): 1.13 [resistant] (active) | normalized growth (locus YPR167C, strain met16, hits give low values): 1.09 [resistant] (active) | normalized growth (strain wtn01, hits give low values): 1.12 [resistant] (active)
